# Results taken from PubChem BioAssay (NCATS).
# “And” between values parts separate entries of the source, which are not always exact repeats. Equal entries are not always repeated. Results filed as inconclusive are left out. More than one record can exist for a structure, and the calls need not agree. The source made the active and inactive calls. Calls follow the shape of the dose curve; as a rule, active = well fitted curve in the direction sought with a large enough effect; inconclusive = small, poorly fitted or top-dose-only effect, or another doubt; inactive = no such curve, though single readings can be large; an effect the other way counts as inactive or inconclusive.
# Legend:
# [1] = biological target: Cytochrome P450 2C9 (Homo sapiens) (UniProt P11712); test: qHTS Assay for Inhibitors and Substrates of Cytochrome P450 2C9 (AID 883); also: nearly all actives have a fitted effect of over 60% in size; also: potency is read from the fitted curve at half-maximal effect; as to activity change, negative = inhibition: % is scaled to controls: 0 for no effect and ±100 for the full control effect
# Chain of Cytochrome P450 2C9 (Homo sapiens) (P11712 whole entry, looked up): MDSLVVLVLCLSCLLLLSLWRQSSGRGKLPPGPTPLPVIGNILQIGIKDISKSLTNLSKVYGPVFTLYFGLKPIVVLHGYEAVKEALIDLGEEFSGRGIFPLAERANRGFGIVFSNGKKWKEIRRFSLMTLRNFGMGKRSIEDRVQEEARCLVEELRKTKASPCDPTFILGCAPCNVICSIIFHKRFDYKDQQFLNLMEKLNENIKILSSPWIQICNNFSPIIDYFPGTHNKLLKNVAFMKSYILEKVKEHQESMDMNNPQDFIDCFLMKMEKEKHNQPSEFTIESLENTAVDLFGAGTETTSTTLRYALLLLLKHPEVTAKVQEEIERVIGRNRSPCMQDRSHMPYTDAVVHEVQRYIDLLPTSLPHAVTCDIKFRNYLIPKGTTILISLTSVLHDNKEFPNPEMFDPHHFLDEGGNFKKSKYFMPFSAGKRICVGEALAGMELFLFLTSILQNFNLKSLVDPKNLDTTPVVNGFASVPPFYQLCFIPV
# Outline: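 Luminescent read-out of deoxyluciferin hydroxylation, normalized to 57uM sulphaphenazole (AC100). Reaction: 10nM enzyme, 100uM Luciferin-H (equal to KM), 25mM KPO4, 10 min compound preincubation, then 60 min with NADPH regeneration, both at 37C.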
# [2] = biological target: Cytochrome P450 3A4 (Homo sapiens) (UniProt P08684); test: qHTS Assay for Inhibitors and Substrates of Cytochrome P450 3A4 (AID 884); also: nearly all actives have a fitted effect of over 50% in size; also: potency is read from the fitted curve at half-maximal effect; as to activity change, negative = inhibition: series mostly up to about 57 µM; % is scaled to controls: 0 for no effect and ±100 for the full control effect
# Chain of Cytochrome P450 3A4 (Homo sapiens) (P08684 whole entry, looked up): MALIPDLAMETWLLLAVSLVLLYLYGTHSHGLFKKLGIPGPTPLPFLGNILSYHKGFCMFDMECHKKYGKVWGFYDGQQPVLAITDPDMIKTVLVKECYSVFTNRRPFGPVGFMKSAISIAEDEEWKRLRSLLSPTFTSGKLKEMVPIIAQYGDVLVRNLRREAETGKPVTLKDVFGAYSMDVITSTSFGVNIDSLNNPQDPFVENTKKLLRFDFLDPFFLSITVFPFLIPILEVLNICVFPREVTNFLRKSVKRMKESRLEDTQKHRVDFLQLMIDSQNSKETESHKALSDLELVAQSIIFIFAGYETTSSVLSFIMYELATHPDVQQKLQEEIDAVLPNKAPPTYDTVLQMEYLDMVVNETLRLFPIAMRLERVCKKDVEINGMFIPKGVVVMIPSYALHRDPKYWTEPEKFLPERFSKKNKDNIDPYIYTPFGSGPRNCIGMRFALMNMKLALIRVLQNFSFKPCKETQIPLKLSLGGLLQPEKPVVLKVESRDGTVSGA
# Outline: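 20 nM human CYP3A4 with 25 uM Luciferin-PPXE (at KM) in 200 mM KPO4, preincubated 10 min with compound; NADPH regeneration started a 60 min RT reaction. Luciferin detected by luminescence, normalized to 57 uM ketoconazole as full inhibition.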
# [3] = biological target: Cytochrome P450 3A4 (Homo sapiens) (UniProt P08684); test: qHTS Assay for Activators of Cytochrome P450 3A4 (AID 885); also: nearly all actives have a fitted effect of over 65% in size
# Outline: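 20nM CYP3A4 + 25uM Luciferin-PPXE (=KM), 200mM KPO4; cpd 10 min RT; NADPH regen, 60 min RT; stop w/ detection buffer, 20 min; luminescence. Normalized to 57 uM ketoconazole.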
# [4] = biological target: Cytochrome P450 2D6 (Homo sapiens) (UniProt P10635); test: qHTS Assay for Inhibitors and Substrates of Cytochrome P450 2D6 (AID 891); also: nearly all actives have a fitted effect of over 60% in size; also: potency is read from the fitted curve at half-maximal effect;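 as to activity change, negative = inhibition: luciferin methyl ether substrate demethylated by CYP2D6 with NADPH regeneration; % is scaled to controls: 0 for no effect and ±100 for the full control effect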
# Chain of Cytochrome P450 2D6 (Homo sapiens) (P10635 whole entry, looked up): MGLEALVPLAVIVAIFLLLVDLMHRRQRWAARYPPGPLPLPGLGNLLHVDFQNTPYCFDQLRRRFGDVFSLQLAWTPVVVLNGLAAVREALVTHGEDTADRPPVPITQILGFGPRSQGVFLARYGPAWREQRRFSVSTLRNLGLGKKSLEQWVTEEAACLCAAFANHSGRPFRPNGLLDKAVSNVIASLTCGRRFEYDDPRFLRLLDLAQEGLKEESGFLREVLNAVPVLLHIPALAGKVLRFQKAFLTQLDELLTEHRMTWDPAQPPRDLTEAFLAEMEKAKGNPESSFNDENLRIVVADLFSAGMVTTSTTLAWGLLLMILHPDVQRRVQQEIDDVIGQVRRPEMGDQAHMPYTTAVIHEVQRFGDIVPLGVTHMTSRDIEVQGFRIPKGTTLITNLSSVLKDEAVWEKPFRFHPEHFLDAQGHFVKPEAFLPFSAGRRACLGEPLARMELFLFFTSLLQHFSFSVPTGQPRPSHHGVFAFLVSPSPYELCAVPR
# Outline: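 Human CYP2D6 (5 nM) with 30 uM Luciferin-ME EGE (at Km) in 100 mM KPO4, compound preincubated 10 min, then NADPH regeneration system for 60 min at room temperature. Luciferin read by luminescence; normalized to 1.43 uM quinidine.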
# [5] = biological target: Cytochrome P450 2C19 (Homo sapiens) (UniProt P33261); test: qHTS Assay for Inhibitors and Substrates of Cytochrome P450 2C19 (AID 899); also: nearly all actives have a fitted effect of over 60% in size; also: potency is read from the fitted curve at half-maximal effect
# Chain of Cytochrome P450 2C19 (Homo sapiens) (P33261 whole entry, looked up): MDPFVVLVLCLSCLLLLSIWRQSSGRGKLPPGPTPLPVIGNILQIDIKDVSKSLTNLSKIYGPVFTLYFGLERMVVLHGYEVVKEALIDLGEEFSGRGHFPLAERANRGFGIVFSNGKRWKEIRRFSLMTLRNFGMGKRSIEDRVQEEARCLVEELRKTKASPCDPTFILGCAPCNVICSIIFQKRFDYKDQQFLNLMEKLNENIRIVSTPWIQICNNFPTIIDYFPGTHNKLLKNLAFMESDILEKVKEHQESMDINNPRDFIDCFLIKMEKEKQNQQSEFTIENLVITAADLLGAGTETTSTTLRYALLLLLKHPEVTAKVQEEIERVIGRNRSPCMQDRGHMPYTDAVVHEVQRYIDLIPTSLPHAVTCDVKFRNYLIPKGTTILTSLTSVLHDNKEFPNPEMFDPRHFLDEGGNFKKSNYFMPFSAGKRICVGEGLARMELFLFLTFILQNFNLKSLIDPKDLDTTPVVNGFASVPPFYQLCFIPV
# Outline: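 Luminescence readout of luciferin formed from 10uM Luciferin-H EGE (KM level) by 5 nM CYP2C19 in 50mM KPO4. 60 min NADPH-driven reaction at 37C after 10 min compound preincubation; data scaled to 57uM ketoconazole inhibition.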
Compound,Potency [1],Potency [2],"activity change, positive = activation [3]",Potency [4],Potency [5],"activity change, negative = inhibition [2]"
COc1ccc(OC2C=CC(c3ccccc3)OC2CO)c(C(C)(C)C)c1 (stereo not drawn),3.16 µM (active),0.794 µM (active),-79.5% [at 11.4 µM] (inactive),inactive,3.16 µM (active),
COC(=O)NC(CC(C)=O)c1ccc2c(c1)OCO2 (stereo not drawn),inactive,3.98 µM (active),-67.3% [at 11.4 µM] (inactive),inactive,inactive,
CCOC(=O)OCC1OC(C#Cc2ccc(F)cc2F)C=CC1OC(=O)OCC (stereo not drawn),inactive,3.16 µM (active),-75.6% [at 11.4 µM] (inactive),inactive,inactive,
CC(=O)OCC1OC(C#CCCc2ccccc2)C=CC1OC(C)=O (stereo not drawn),inactive,3.16 µM (active),-61.8% [at 11.4 µM] (inactive),inactive,inactive,
CC#CC(C)C(OCOC)C(CC(C)Cc1cc(Br)cc(OCc2ccccc2)c1OC)OC (stereo not drawn),inactive,3.16 µM (active),-76.2% [at 11.4 µM] (inactive),inactive,inactive,
COc1ccc(OC2C(O)COC2/C=C/C#Cc2ccc(F)cc2F)cc1 (stereo not drawn),2.51 µM (active),3.98 µM (active) and 3.16 µM (active),-91.9% [at 11.4 µM] (inactive) and -66.3% [at 11.4 µM] (inactive),inactive,inactive,
COC(=O)C1=C(C)N(Cc2ccccc2)[C@]23O[C@](C(=O)OC)(C(=O)N2C1c1ccccc1)C(C(=O)OC)C3C(=O)OC (stereo partly drawn),inactive,,-46.5% [at 11.4 µM] (inactive),inactive,inactive,-20.8% [at 11.4 µM] (inactive)
CCCCC#CC1C=CC(Oc2ccc(OC)cc2)C(CO)O1 (stereo not drawn),inactive,3.16 µM (active),-94.2% [at 11.4 µM] (inactive),inactive,2 µM (active),
C=CCOC(=O)C(C(C)=O)C(NC(=O)OC)c1ccc(F)cc1 (stereo not drawn),inactive,3.16 µM (active),-78% [at 11.4 µM] (inactive),inactive,0.398 µM (active),
COc1ccc(/C=C/N(CCc2ccc(OC)c(OC)c2)C(C)=O)cc1,3.16 µM (active),2 µM (active),-88.6% [at 11.4 µM] (inactive),inactive,0.794 µM (active),
CC1CCC2C(=O)N3C(CCC(C)[C@@H]3c3cccc(N4CCOCC4)c3)C(=O)N2C1c1cccc(N2CCOCC2)c1 (stereo partly drawn),inactive,3.98 µM (active),-62.4% [at 11.4 µM] (inactive),inactive,inactive,
COC(=O)C1=C(C)N(Cc2ccccc2)[C@]23O[C@](C(=O)OC)(C(=O)N2C1c1ccccc1)C1CCCC(=O)C13 (stereo partly drawn),inactive,,-50.6% [at 11.4 µM] (inactive),inactive,inactive,-22.3% [at 11.4 µM] (inactive)
CC(=O)OCC1OC(C#CCCCc2ccccc2)C=CC1OC(C)=O (stereo not drawn),inactive,3.98 µM (active),-71.4% [at 11.4 µM] (inactive) and -59.5% [at 11.4 µM] (inactive),3.98 µM (active) and 3.16 µM (active),inactive,
C/C=C/OC(=O)NC(c1ccccc1)[C@@]1(C(=O)OC)CCCC1=O (stereo partly drawn),inactive,1 µM (active),-81.6% [at 11.4 µM] (inactive),inactive,1.26 µM (active),
COc1cccc([C@@H]2Oc3ccc(OC)cc3/C(=N/OC[C@@H](C)[C@H](OCc3ccccc3)C(C)C)[C@@H]2O)c1,3.98 µM (active),3.16 µM (active),-89.7% [at 11.4 µM] (inactive),,2 µM (active),
CC#CCOCC/C=C1/c2ccccc2C(OC)C1C (stereo not drawn),inactive,3.98 µM (active),-90.8% [at 11.4 µM] (inactive),inactive,1 µM (active),
CCCCCCC1Cc2cc(OC)c(OC)cc2C(C(C(=O)OCC)C(=O)OCC)O1 (stereo not drawn),inactive,3.16 µM (active) and 1.58 µM (active),-66.2% [at 11.4 µM] (inactive) and -65.3% [at 11.4 µM] (inactive),inactive,inactive and 3.16 µM (active),
C=CCC(O)CC1C2C(CC(O)CC=C)C3C1C3C2OC(C)(C)C (stereo not drawn),inactive,1.58 µM (active),-98.2% [at 11.4 µM] (inactive),inactive,0.794 µM (active),
Cc1cc(C)cc(/C=C/C2OCC(O)C2Oc2ccc(C3CCCC3)cc2)c1 (stereo not drawn),inactive,3.16 µM (active),-62.6% [at 11.4 µM] (inactive) and -33.3% [at 11.4 µM] (inactive),inactive,inactive,
COC(=O)N(/C=C/c1ccc(OC)cc1)CCc1ccc(OC)c(OC)c1,3.16 µM (active),3.98 µM (active),-93.3% [at 11.4 µM] (inactive),inactive,3.98 µM (active),

Compound,Potency [1],Potency [2],"activity change, positive = activation [3]",Potency [4],Potency [5],"activity change, negative = inhibition [2]"
COC(=O)C/C=C\[C@@H](C)[C@@H](/C=N\OC[C@@H]1O[C@H](c2ccccc2)C=C[C@@H]1Oc1ccc(OC)cc1)NS(=O)(=O)c1ccc(C)cc1,1.26 µM (active),5.01 µM (active),-96.1% [at 11.4 µM] (inactive),,0.398 µM (active),
CCOC(=O)OCC1C=C[C@H](c2cc(-c3ccccc3)ccc2O)C(c2ccc(C(C)=O)cc2)O1 (stereo partly drawn),0.316 µM (active),3.16 µM (active),-86.1% [at 11.4 µM] (inactive),,3.16 µM (active),
COC(=O)C1=C(C)N(Cc2ccccc2)[C@]23O[C@](C(=O)OC)(C(=O)N2C1c1ccccc1)C(c1ccccc1)C3C(=O)c1ccccc1 (stereo partly drawn),inactive,,-32.3% [at 11.4 µM] (inactive),inactive,inactive,-26.7% [at 11.4 µM] (inactive)
Cc1cc(F)ccc1OC1C=CC(c2ccc3c(c2)OCO3)OC1CO (stereo not drawn),3.16 µM (active),3.16 µM (active),-72.5% [at 11.4 µM] (inactive),,inactive,
COC(=O)C1=C(C)N(Cc2ccccc2)C2=C3C(=O)OCCC3[C@@](O)(C(=O)OC)C(=O)N2C1c1ccccc1 (stereo partly drawn),inactive,3.98 µM (active),-61.3% [at 11.4 µM] (inactive),inactive,inactive,
CC1(C)OC(C(O)(c2ccccc2)c2ccccc2)C(C(O)(c2ccccc2)c2ccccc2)O1 (stereo not drawn),inactive,2.51 µM (active),-63.1% [at 11.4 µM] (inactive),inactive,inactive,
C=CCOC(=O)C(C(C)=O)C(NC(=O)OC)c1cccc(C)c1 (stereo not drawn),inactive,2.51 µM (active),-86.6% [at 11.4 µM] (inactive),inactive,0.794 µM (active),
COC(=O)C1=C(C)N(Cc2ccccc2)C2=C3C(=O)CCCC3[C@@](O)(C(=O)OC)C(=O)N2C1c1ccccc1 (stereo partly drawn),inactive,,-36% [at 11.4 µM] (inactive),inactive,inactive,-20% [at 11.4 µM] (inactive)
C=CCOC(=O)C(C(C)=O)C(NC(=O)OC)c1ccccc1 (stereo not drawn),inactive,3.98 µM (active),-86.9% [at 11.4 µM] (inactive),inactive,0.631 µM (active),
C/C(CCC(=O)OC[C@@H]1O[C@H](C#Cc2ccccc2)C=C[C@@H]1Oc1ccc(C)cc1)=N/O[C@@H](C)c1cn([C@H](CO)Cc2ccccc2)nn1,3.16 µM (active),3.98 µM (active) and 3.16 µM (active),-114% [at 11.4 µM] (inactive) and -117% [at 11.4 µM] (inactive),,3.98 µM (active),
CC1CCC2C(=O)OC(COc3ccc(C(C)(C)C)cc3)CN2C1c1ccc(Br)cc1 (stereo not drawn),inactive,,-42.1% [at 11.4 µM] (inactive) and -33.2% [at 11.4 µM] (inactive),inactive,251 nM (active) and inactive,-22.1% [at 11.4 µM] (inactive) and -29.8% [at 11.4 µM] (inactive) and -21% [at 11.4 µM] (inactive)
COc1ccc(OCC2Cc3c(-c4ccccc4)nc4c(c3CO2)CN(CCOc2ccccc2)CC4)cc1 (stereo not drawn),inactive,3.98 µM (active),-83.6% [at 11.4 µM] (inactive),inactive,inactive,
OCC1OC(/C=C\c2ccccc2)C=CC1Oc1ccc2c(c1)OCO2 (stereo not drawn),inactive,0.398 µM (active),-105% [at 11.4 µM] (inactive),3.98 µM (active),0.251 µM (active),
CC(=O)c1ccc(OC2C(O)COC2/C=C/c2ccc(Cl)cc2)cc1 (stereo not drawn),inactive,,-50% [at 11.4 µM] (inactive),inactive,inactive,-27.7% [at 11.4 µM] (inactive)
CCC(=O)[C@]12O[C@@]3(C4C(=O)OCCC41)N(Cc1ccccc1)C(C)=C(C(=O)OC)C(c1ccccc1)N3C2=O (stereo partly drawn),inactive,1.26 µM (active),-106% [at 11.4 µM] (inactive),inactive,inactive,
COC(=O)C1=C2N(Cc3ccccc3)C(C)=C(C(=O)OC)C(c3ccccc3)N2C(=O)[C@](O)(C(=O)OC)C1 (stereo partly drawn),inactive,,-51.3% [at 11.4 µM] (inactive),inactive,inactive,-26.5% [at 11.4 µM] (inactive)
CCCCCCC(=O)Cc1cc(OC)c(OC)cc1/C=C(/C(C)=O)C(=O)OC,inactive,3.98 µM (active),-68.2% [at 11.4 µM] (inactive),inactive,2 µM (active),
CCN1C(C)=C(C(=O)OC)C(c2ccccc2)N2C(=O)[C@](O)(C(=O)OC)C(c3ccccc3)C(C(=O)c3ccccc3)=C12 (stereo partly drawn),inactive,3.16 µM (active),-65.7% [at 11.4 µM] (inactive),,inactive,
CCCCOC(OCCCC)[C@H](O)CSc1ccc2ccccc2c1,2 µM (active),5.01 µM (active),-60.8% [at 11.4 µM] (inactive),,3.16 µM (active),
